# From PubChem BioAssay (NCATS)
# “And” between values parts separate entries of the source, which are not always exact repeats. Identical values can stand only once. Records with an inconclusive call do not appear. Entries that show only a call come without a potency. The source made the active and inactive calls. Calls come from the whole dose curve; as a rule, active = well fitted cell-killing curve with a large enough effect; inconclusive = small, poorly fitted or top-dose-only effect; inactive = flat fitted curve, though single readings scatter.
# Experiment: Cellular viability qHTS for adrenocortical cancer (ACC) cell line NCI-H295R (AID 1963990); note: nearly all actives have a fitted effect of over 60% in size
# Details: CellTiter-Glo ATP luminescence, 48 h; series mostly up to 46.1 µM
# Source text: PI: Naris Nilubol, MD Surgical Oncology Program, National Cancer Institute (NCI) National Institute of Health (NIH), Bethesda, Maryland Adrenocortical cancer (ACC) is a rare malignancy with poor survival outcomes and few treatment options. Currently, mitotane is the only FDA-approved therapy for ACC. Although adjuvant radiation therapy is rarely utilized, it has the potential to improve survival in select cases. Through a quantitative high-throughput drug screen (qHTS), we identified auranofin (AF), a thioredoxin reductase (TXNRD) inhibitor, as a promising candidate drug. This study aims to evaluate whether AF can enhance the efficacy of radiation therapy in the treatment of ACC. Two human ACC cell lines, SW-13 and NCI-H295R, were screened using the National Center for Advancing Translational Sciences (NCATS) Pharmaceutical Collection (NPC) and the Mechanism Interrogation PlatE (MIPE) library (~4,991 compounds). CellTiter-Glo (Cat # G7570, Promega, Madison, WI) was utilized to measure cell viability. Described herein are the results of the corresponding viability assay.
# PROTOCOL TABLE (as described by Inglese J, Shamu CE and Guy RK. 2007) SEQUENCE No. (e.g., 1, 2, 3, etc.); […] (e.g., Cells, Incubation, Reagent, etc.); VALUE; DESCRIPTION. 1; Cells; 5 uL; white, solid-bottom, 1536-well tissue-culture treated plates. 2; Time; overnight culture at 37C with 5% CO2. 3; Compounds and control; 23 nL; Kalypsis pin tool (Wako USA) equipped with a 1536-well pin head to transfer to the assay plates. 4; Time; 48 hours; 37C with 5% CO2. 5; Reagent; 4 uL; CellTiter-Glo luminescent substrate mix. 6; Time; 20 min at room temperature. 7; Detection; Luminescence; ViewLux plate reader NOTES (numbers refer to Sequence numbers above) 1. NCI-H295R cells were harvested from a T175 flask and resuspended in ITS-supplemented DMEM serum-free medium at a concentration of 300 000 cells/mL. Then 5 uL of resuspended cells were dispensed into each well of white, solid-bottom, 1536-well tissue-culture-treated plates using a multidrop combi dispenser. The plates were covered with stainless steel gasket lids. 2-3. The plates were cultured overnight at 37C with 5% CO2. Twenty-three nL of compounds (eight selected concentrations from the NPC / MIPE) or positive control (10 mM stock of bortezomib) in DMSO was transferred to each well of the assay plate using a pin tool (Kalypsys, San Diego, CA, USA). The final concentration of the compounds in the 5 uL assay volume ranged from 0.5 nM to 46 uM. 4-6. After 48 hours of incubation at 37C and 5% CO2, 4 uL of CellTilter-Glo luminescent substrate mix (Promega, Madison, WI, USA) was added to each well. Then the plates were incubated for 20 minutes at room temperature. 7. After incubation, luminescence was measured using a ViewLux plate reader (PerkinElmer, Waltham, MA, USA) with a clear filter was used to measure the number of metabolically competent cells. To determine compound activity in the qHTS assay, the titration-response data for each sample was plotted and modeled by a four-parameter logistic fit yielding IC50 and efficacy (maximal response) values. Raw plate reads for each titration point were normalized relative to positive control ([…], 100% inhibition) and DMSO-only wells (basal, 0%). REFERENCES: Inglese J, Shamu CE and Guy RK, Reporting data from high throughput screening of small molecule libraries, Nature Chemical Biology, 2007, 3(8): 438-441. doi.org/10.1038/nchembio0807-438.
row,Structure (SMILES),Potency
1,COC(=O)C1=C(C)NC(C)=C(C(=O)OC(C)(C)CN(C)CCC(c2ccccc2)c2ccccc2)C1c1cccc([N+](=O)[O-])c1 (stereo not given),20.6 µM (active)
2,COc1ccc(Cl)cc1C(=O)NCCc1ccc(S(=O)(=O)NC(=O)NC2CCCCC2)cc1,inactive
3,CC(=O)O[C@]1(C(C)=O)CC[C@H]2[C@@H]3C=C(C)C4=CC(=O)CC[C@]4(C)[C@H]3CC[C@@]21C,inactive
4,COC[C@@H](c1ccc(C(F)(F)F)cc1)N1CCN(C2(C)CCN(C(=O)c3c(C)ncnc3C)CC2)C[C@@H]1C,inactive
5,NS(=O)(=O)c1cc2c(cc1Cl)NC=NS2(=O)=O,inactive
6,O=C(CCNNC(=O)c1ccncc1)NCc1ccccc1,inactive
7,CN(C)CCC(c1ccccc1)c1ccccn1 (stereo not given),inactive
8,COc1cc(-c2nn(C3CCC(N4CCN(C(C)=O)CC4)CC3)c3ncnc(N)c23)ccc1NC(=O)c1cc2ccccc2n1C (stereo not given),inactive
9,Nc1ncnc2c1ncn2[C@@H]1O[C@H](CO)[C@@H](O)[C@H]1O,inactive
10,CCC(CC)CC1(C(=O)Nc2ccccc2SC(=O)C(C)C)CCCCC1,inactive
11,COC(=O)Nc1ccc(-c2nc(N3CCOCC3)c3cnn(C4CCN(Cc5cccnc5)CC4)c3n2)cc1,5.01 µM (active)
12,N=C(N)N,inactive
13,CCOc1ccc(NC(=O)CC(C)O)cc1 (stereo not given),inactive
14,O=C(/C=C/C#Cc1cccc(NS(=O)(=O)c2ccccc2)c1)NO,3.19 µM (active)
15,Cc1ccc(-c2ccc3c(ccc4sc5c(c43)NC[C@@H](C)NC5=O)n2)cn1,28.2 µM (active)
16,Cc1cc(Nc2cc(NC(=O)c3c(Cl)cccc3Cl)ccn2)nc(N)n1,7.08 µM (active)
17,O=C1OC2(CCC(C(=O)Nc3ccn(-c4ccccc4F)n3)CC2)c2cnccc21 (stereo not given),inactive
18,CC(C)n1nc(-c2cc3cc(O)ccc3[nH]2)c2c(N)ncnc21,2.31 µM (active) and 10 µM (active)
19,Cc1cc2c(s1)Nc1ccccc1N=C2N1CCN(C)CC1,inactive
20,CCn1cc(C(=O)O)c(=O)c2cc(F)c(N3CCN(C)CC3)cc21,inactive

row,Structure (SMILES),Potency
1,CCOc1cc(C(C)(C)C)ccc1C1=N[C@@](C)(c2ccc(Cl)cc2)[C@@](C)(c2ccc(Cl)cc2)N1C(=O)N1CCN(CC(=O)N2CCOCC2)CC1,14.1 µM (active)
2,NCCS,inactive
3,NCCC(O)(P(=O)(O)O)P(=O)(O)O,inactive
4,OC[C@]1(O)OC[C@@H](O)[C@H](O)[C@@H]1O,inactive
5,C[C@@H](O)[C@H]1C(=O)N2C(C(=O)O)=C(S[C@@H]3CN[C@H](C(=O)N(C)C)C3)[C@H](C)[C@H]12,inactive
6,Cc1cc(-n2nc3ccc(Cl)cc3n2)c(O)c(C(C)(C)C)c1,inactive
7,O=C(NC[C@H](O)CO)c1ccncc1Nc1ccc(I)cc1F,31.6 µM (active)
8,O=NN(CCCl)C(=O)NC1CCCCC1,inactive
9,CC1(C)OC[C@@H](COC(=O)CCc2ccc(OC[C@@H](O)CNCCNC(=O)N3CCOCC3)cc2)O1,inactive
10,Cc1c(C(=O)N2CCOc3ccc(-c4ccc(N)nc4)cc3C2)ccc(S(C)(=O)=O)c1F,8.91 µM (active)
11,CCN(CC)CCNc1ccc(CO)c2sc3ccccc3c(=O)c12,1.03 µM (active)
12,CC(C)OC(=O)C(C(=O)OC(C)C)=C1SC=CS1,inactive
13,CN1Cc2cc(C(=O)N3CCC(C4CCNCC4)CC3)ccc2N[C@@H](CC(=O)O)C1=O,inactive
14,CC(C)[C@](O)(c1ccc2cc(OC(F)F)c(OC(F)F)cc2c1)c1cn[nH]n1,25.1 µM (active)
15,COC(=O)CCc1ccc(OCC(O)CNC(C)C)cc1 (stereo not given),inactive
16,CS(=O)(=O)N1CCN(Cc2cc3nc(-c4cccc5[nH]ncc45)nc(N4CCOCC4)c3s2)CC1,2.24 µM (active)
17,FC(F)(F)C(Cl)Br (stereo not given),inactive
18,COc1ccc(NS(=O)(=O)c2ccc(N)cc2)nn1,inactive
19,CCOc1cc2ncc(C#N)c(Nc3ccc(OCc4ccccn4)c(Cl)c3)c2cc1NC(=O)/C=C/CN(C)C,2 µM (active)
20,CCOC(=O)OC(C)OC1=C(C(=O)Nc2ccccn2)N(C)S(=O)(=O)c2ccccc21 (stereo not given),inactive
